Hit rate of the full screen: of about 3,200 compounds, about 300 (9.4%) showed activity. The full list was thinned out, with actives kept by preference.
System: A673/TR/shEF
Assay: cell viability (LOESS-normalised, relative to median of negative controls) (log2 ratio); higher = more viable cells (less compound effect), active = hit call of the paper (over 3 MAD below the median)
Settings: treatment time: 72 h
Method in brief: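 For three days, A673/TR/shEF Ewing sarcoma cells in 384-well plates (1,500 per well) were treated with library compounds at two or more concentrations or with DMSO controls, after doxycycline had been added or withheld 24 h beforehand to induce EWS-FLI1 shRNA knockdown. Viability was read by CellTiter-Glo luminescence on an Envision reader. The data were LOESS-corrected per plate, divided by the median of negative controls and log2-transformed.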

[1] = 0.25 µM, library screen: screen2, EWS-FLI1 expression: high (no doxycycline)
[2] = 0.25 µM, library screen: screen2, EWS-FLI1 expression: low (doxycycline-induced shRNA knockdown)
[3] = 2.5 µM, library screen: screen2, EWS-FLI1 expression: high (no doxycycline)
[4] = 2.5 µM, library screen: screen2, EWS-FLI1 expression: low (doxycycline-induced shRNA knockdown)
[5] = 0.025 µM, library screen: screen1, EWS-FLI1 expression: high (no doxycycline)
[6] = 0.025 µM, library screen: screen1, EWS-FLI1 expression: low (doxycycline-induced shRNA knockdown)
[7] = 0.25 µM, library screen: screen1, EWS-FLI1 expression: high (no doxycycline)
[8] = 0.25 µM, library screen: screen1, EWS-FLI1 expression: low (doxycycline-induced shRNA knockdown)
[9] = 2.5 µM, library screen: screen1, EWS-FLI1 expression: high (no doxycycline)
[10] = 2.5 µM, library screen: screen1, EWS-FLI1 expression: low (doxycycline-induced shRNA knockdown)
[11] = 25 µM, library screen: screen1, EWS-FLI1 expression: high (no doxycycline)
[12] = 25 µM, library screen: screen1, EWS-FLI1 expression: low (doxycycline-induced shRNA knockdown)

Measured: cell viability (log2)

NC(Cc1cc(O)c(O)cc1O)C(=O)O (configuration not stated)
inactive: [1] 0.0775 | [2] 0.133 | [3] 0.0832 | [4] 0.2

CC(=O)c1c(O)c(C)c(O)c(Cc2c(O)c3c(c(C(=O)/C=C/c4ccccc4)c2O)OC(C)(C)C=C3)c1O
active: [11] -0.306
inactive: [5] 0.0285 | [6] 0.0263 | [7] 0.0889 | [8] 0.0306 | [1] 0.209 | [2] 0.109 | [9] 0.055 | [10] -0.0112 | [3] 0.118 | [4] 0.156 | [12] -0.0436

CC(N)Cc1c[nH]c2ccc(O)cc12 (configuration not stated)
inactive: [1] 0.112 | [2] 0.067 | [3] 0.123 | [4] 0.0164

COc1ccc(C(c2ccc(OC)cc2)C(Cl)(Cl)Cl)cc1
inactive: [7] 0.0772 | [8] 0.0568 | [9] 0.0994 | [10] 0.0877

ClC1=C(Cl)[C@]2(Cl)[C@H]3[C@H]([C@@H]4C=C[C@H]3C4)[C@@]1(Cl)C2(Cl)Cl
inactive: [7] 0.211 | [8] 0.0643 | [9] 0.0733 | [10] 0.136

CCN(CC)C(=O)N[C@@H]1C[C@@H]2c3cccc4[nH]cc(c34)C[C@H]2N(C)C1
inactive: [1] 0.108 | [2] 0.0251 | [3] 0.215 | [4] -0.0279

CCCCSP(=O)(SCCCC)SCCCC
inactive: [8] 0.121 | [9] 0.0791 | [10] 0.0846
active: [7] -0.12

CCCSP(=O)(OCC)SCCC
inactive: [7] 0.112 | [8] 0.104 | [9] 0.0625 | [10] 0.0939

CC1=C[C@@H]2c3cccc4[nH]cc(c34)C[C@H]2N(C)C1
inactive: [1] 0.126 | [2] 0.0939 | [3] 0.18 | [4] 0.0817

CCOP(=S)(OCC)SCSCC
inactive: [7] 0.102 | [8] -0.0178 | [9] 0.0726 | [10] 0.115

NC1CC1c1ccccc1 (configuration not stated)
inactive: [7] 0.107 | [8] 0.128 | [9] 0.188 | [10] 0.0868

COc1ccc2c3c1O[C@H]1[C@@H](O)CCC4[C@@H](C2)N(C)CC[C@@]341 (some centres not stated)
inactive: [7] 0.0725 | [8] 0.0483 | [9] 0.0123 | [10] 0.128

C=CCN1CCC2(C)c3cc(O)ccc3CC1C2C (configuration not stated)
inactive: [1] 0.143 | [2] 0.072 | [3] 0.0589 | [4] 0.0707

N#Cc1c(Cl)cccc1Cl
inactive: [7] 0.126 | [8] 0.0183 | [9] 0.084 | [10] 0.0798

N#Cc1c(Cl)c(Cl)c(Cl)c(C#N)c1Cl
active: [9] -0.219
inactive: [7] -0.0732 | [8] 0.00425 | [10] 0.063

CCCCOC(=O)c1ccccc1C(=O)OCc1ccccc1
inactive: [7] 0.109 | [8] 0.0867 | [9] 0.0605 | [10] 0.00546

C[C@@H]1c2cc(O)c(O)cc2CCN1C
inactive: [1] 0.203 | [2] 0.114 | [3] 0.129 | [4] 0.102

C[N+]1(C)C2CC(OC(=O)C(CO)c3ccccc3)CC1C1OC12 (configuration not stated)
inactive: [7] 0.0929 | [8] 0.0137 | [9] 0.182 | [10] 0.0439

CC(C)(C)c1cc(C=C(C#N)C#N)cc(C(C)(C)C)c1O
active: [9] -1.1 | [11] -3.7 | [12] -2.45
inactive: [5] 0.176 | [6] 0.0512 | [7] 0.092 | [8] 0.0707 | [1] 0.104 | [2] 0.0526 | [10] -0.0795 | [3] 0.0132 | [4] 0.112

CCC1C2CC3[C@@H]4N(C)c5ccccc5[C@]45CC(C2[C@H]5O)N3[C@@H]1O (some centres not stated)
inactive: [7] 0.014 | [8] -0.00944 | [9] 0.104 | [10] 0.0619

CCC(=O)Nc1ccc(Cl)c(Cl)c1
inactive: [7] 0.114 | [8] -0.0209 | [9] 0.0655 | [10] 0.0703

CC(=O)[O][Hg][c]1ccccc1
active: [7] -0.557 | [9] -2.86 | [10] -2.46
inactive: [8] -0.147

NCC(=O)c1ccccc1
inactive: [7] 0.0631 | [8] 0.0462 | [9] 0.0615 | [10] -0.00509

CCCN1CCCC2Cc3[nH]ncc3CC21 (configuration not stated)
inactive: [1] 0.135 | [2] 0.086 | [3] 0.231 | [4] 0.107

C[C@@H]1C[C@@H]([C@H](O)CC2CC(=O)NC(=O)C2)C(=O)[C@@H](C)C1
inactive: 0.025 µM, library screen: screen2, EWS-FLI1 expression: high (no doxycycline) 0.156 | 0.025 µM, library screen: screen2, EWS-FLI1 expression: low (doxycycline-induced shRNA knockdown) 0.119 | [7] 0.141 | [8] 0.0197 | [1] 0.0548 | [2] 0.0334
active: [9] -0.514 | [10] -0.278 | [3] -0.922 | [4] -0.399 | 25 µM, library screen: screen2, EWS-FLI1 expression: high (no doxycycline) -2.23 | 25 µM, library screen: screen2, EWS-FLI1 expression: low (doxycycline-induced shRNA knockdown) -1.54

COc1ccc(CN2CCN(Cc3cccc(OC)c3)CC2)cc1
inactive: [7] -9.1e-05 | [8] 0.123 | [9] 0.136 | [10] 0.0992

ClC(Cl)=C(c1ccc(Cl)cc1)c1ccc(Cl)cc1
inactive: [7] 0.0882 | [8] 0.047 | [9] 0.0599 | [10] 0.0669

CC[C@H]1CN2CC[C@H]1C[C@@H]2[C@@H](O)c1ccnc2ccc(OC)cc12
inactive: [7] 0.074 | [8] 0.121 | [9] 0.133 | [10] 0.0925

COc1cc(C[C@@H](C)N)c(OC)cc1I
inactive: [1] 0.178 | [2] 0.0876 | [3] 0.142 | [4] 0.145

CCCC1CCCCN1 (configuration not stated)
inactive: [7] 0.115 | [8] 0.153 | [9] 0.172 | [10] 0.128

CC(Cc1ccc(O)cc1)NCC(O)c1cc(O)cc(O)c1 (configuration not stated)
inactive: [7] 0.143 | [8] 0.0538 | [1] 0.23 | [2] 0.0381 | [9] 0.142 | [10] 0.063 | [3] 0.166 | [4] 0.00325
